This is part of a sample that, as a whole, favours compounds with a hit. Of some 83,000 tested, about 20% had one in any assay.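 Each cell line was grown in a 96-well plate and treated with one concentration of compound for 48 hours. Values below 10 were considered active.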 Values without a mark were called inactive. Calls of active or inactive are those of the source.
These molecules were tested on K-562 leukemia (assay: NCI-60 one-dose screen, 48 h (100 = growth as untreated, 0 = no growth, -100 = all killed)). Conditions: 10 µM unless noted.
In the case of `CCN1C(=O)N(CC)C2C1NN=c1s/c(=C\c3ccccc3F)c(=O)n12` (stereo not given), the growth is reported as 8.14% (active).
With `O=C(CSC(=S)n1cnnc1)NC(=O)c1ccccc1` the growth was 89.8%.
`CC(=O)n1nc(C(=O)OC(C)(C)c2ccccc2)c2ccccc21` was tested, and the growth was 97%.
For `Oc1c(I)cc(I)cc1CNCc1ccccn1`, the growth was 20.9%.
Work on `COc1ccc(C(=O)Nc2cccc(-c3cc(=O)c4c(OC)c(OC)c(OC)cc4o3)c2)cc1` yielded a growth of 20.6%.
Work on `COc1ccccc1NC(=O)N=Nc1c(O)[nH]c2ccccc12` yielded a growth of 91.2%.
For `O=C(CSc1nnc(-c2cnccn2)n1-c1ccccc1)c1ccc(Cl)cc1`, the growth was 91.1%.
Molecule `COc1ccc(/C=C(\C#N)n2nnc3ccc(Cl)cc32)cc1` has a growth of 21.2%.
`Cc1ccc(C[P+](c2ccccc2)(c2ccccc2)c2ccccc2)cc1` was tested, and the growth was 2.1% (active).
In the case of `COc1ccc2[nH]c(C(=O)N3CCN(C(=O)OCc4ccc5c(Cl)cc(Cl)c(O)c5n4)CC3)cc2c1`, the growth is reported as 4.22% (active).
Molecule `COc1ccc(C(=O)/C=C/c2c(C(F)(F)F)nc3ccccn23)cc1OC` has a growth of 11.4%.
Work on `Cn1c(=O)c2nc(/C=C/c3ccccc3)c(=O)[nH]c2n(C)c1=S` yielded a growth of 105%.
With `Cc1c[n+](Cc2ccc3ccccc3c2)cn1Cc1ccc2ccccc2c1` the growth was 8.82% (active).
For `O=C1/C(=C/c2ccccc2O)CC/C1=C\c1ccccc1O`, the growth was 7.41% (active).
In the case of `N#Cc1ccc2c(c1)C(=O)c1c-2n(CCCN)c(=O)c2cc([N+](=O)[O-])ccc12`, the growth is reported as -100% (active).
Work on `CCCCCCCCCCCCCCCCOCCCOP(=O)(O)C1CCCN(O)C1=O` (stereo not given) yielded a growth of 19.4%.
`CCOC(=O)C#Cc1c(C(=O)OCC)nnn1Cc1ccc([N+](=O)[O-])cc1` was tested, and the growth was 4.56% (active).
For `CCN1C(=S)N(c2ccccc2)C2NC(=S)N(/N=C/C=C/c3ccccc3OC)C21` (stereo not given), the growth was 8.73% (active).
`CCOc1nc(-c2ccccc2)cc2c(O)c(C(=O)N/N=C/c3ccccc3)[nH]c(=O)c12` gave a growth of 48.2%.
`CCNCCNc1cc(-c2ccc(C(F)(F)F)cc2)c(C#N)c2nc3ccccc3n12` was tested, and the growth was -50.9% (active).
`NC(N)=NCCCCCNc1noc(Cc2c[nH]c3cc(Br)ccc23)n1` gave a growth of 86.4%.
Work on `Cc1c(O)cc(-c2cnc(Nc3ccccc3)s2)c(O)c1C` yielded a growth of 87.2%.
Work on `CCCCCCCCCc1ccc(OCCOCCOCCOCCOCCOCCOCCOCCOCCO)cc1` yielded a growth of 10.5%.
With `CCOC(=O)C1=C(N)Oc2c(sc3c(F)cccc23)C1c1ccc(O)cc1` (stereo not given) the growth was 12.6%.
In the case of `CCOC(=O)c1cc(C)n(-c2ccc(C(=O)O)cc2)c1C`, the growth is reported as 116%.
`O=c1[nH]c(-c2ccccc2)nc2sc3cc(O)ccc3c12` gave a growth of 25.9%.
`CCc1ccccc1-n1c(-c2ccc(OC)cc2)cc(-c2ccc(OC)cc2)c(C#N)c1=O` showed a growth of 108%.
For `COC(=O)C1Cc2ccccc2CN1C(=O)c1ccc2c(c1)Cc1ccccc1-2` (stereo not given), the growth was 21.2% [50 µM].
Molecule `COc1cccc(/C=C2\COc3ccc(O)c(O)c3C2=O)c1` has a growth of 11.7%.
Molecule `CCCCn1c(=O)[nH]c(N)c([C@@H]2c3c([nH]c(=O)n(CCCC)c3=O)Oc3ccc4ccccc4c32)c1=O` has a growth of 76.3%.
`COc1cc2c(c(OC)c1OC)CCC(c1cccc(NC(=O)c3ccc(Br)cc3)c1)O2` (stereo not given) showed a growth of 49.7%.
For `NC(=O)C(=O)c1ccccc1NC=O`, the growth was 92.3%.
In the case of `NC(=O)c1cc(I)ccc1NC(=O)/C=C/c1ccccc1`, the growth is reported as 1.5% (active).
In the case of `O=[N+]([O-])c1ccc(O)cc1Br`, the growth is reported as 93%.
With `COc1ccc(OC)c(Nc2nnc(-c3ccc(O)c(OC)c3)o2)c1` the growth was 32.3%.
With `C=CCn1c(C)nc2ccc(Nc3nc(Nc4ccc5nc(C)n(CC=C)c5c4)c4ccccc4n3)cc21` the growth was -43.5% (active).
With `Cn1c(=O)cc2c3c(c(NCCCO)ccc31)C(=O)c1ccccc1-2` the growth was 38.1%.
Molecule `O=S(=O)(c1ccccc1)n1cc2c(c1)-c1nc(Nc3ncccn3)sc1CC2` has a growth of 73.8%.
Molecule `O=S(=O)(NCCCNc1nccc(-c2c(-c3ccc(F)c(O)c3)nc3sccn23)n1)c1ccccc1` has a growth of 37.6%.
With `C=C(C)[C@@H]1CC[C@]2(C(=O)O)CC[C@]3(C)[C@H](CC[C@@H]4[C@@]5(C)CCC(NC(=O)c6cccc(OC(C)=O)c6OC(C)=O)C(C)(C)[C@@H]5CC[C@]43C)[C@@H]12` (stereo not given in full) the growth was 10.7%.

The molecules below were run on MALME-3M melanoma in the same assay as above. Conditions: 10 µM unless noted.
For `CCN1C(=O)N(CC)C2C1NN=c1s/c(=C\c3ccccc3F)c(=O)n12` (stereo not given), the growth was 52.6%.
Work on `O=C(CSC(=S)n1cnnc1)NC(=O)c1ccccc1` yielded a growth of 98.4%.
`CC(=O)n1nc(C(=O)OC(C)(C)c2ccccc2)c2ccccc21` gave a growth of 105%.
For `Oc1c(I)cc(I)cc1CNCc1ccccn1`, the growth was 42.5%.
`COc1ccc(C(=O)Nc2cccc(-c3cc(=O)c4c(OC)c(OC)c(OC)cc4o3)c2)cc1` gave a growth of 53.4%.
In the case of `COc1ccccc1NC(=O)N=Nc1c(O)[nH]c2ccccc12`, the growth is reported as 95.8%.
`O=C(CSc1nnc(-c2cnccn2)n1-c1ccccc1)c1ccc(Cl)cc1` was tested, and the growth was 105%.
`COc1ccc(/C=C(\C#N)n2nnc3ccc(Cl)cc32)cc1` was tested, and the growth was 79.5%.
In the case of `Cc1ccc(C[P+](c2ccccc2)(c2ccccc2)c2ccccc2)cc1`, the growth is reported as 10.1%.
With `COc1ccc2[nH]c(C(=O)N3CCN(C(=O)OCc4ccc5c(Cl)cc(Cl)c(O)c5n4)CC3)cc2c1` the growth was -94.4% (active).
`COc1ccc(C(=O)/C=C/c2c(C(F)(F)F)nc3ccccn23)cc1OC` gave a growth of 41.5%.
`Cn1c(=O)c2nc(/C=C/c3ccccc3)c(=O)[nH]c2n(C)c1=S` gave a growth of 105%.
For `Cc1c[n+](Cc2ccc3ccccc3c2)cn1Cc1ccc2ccccc2c1`, the growth was 0.847% (active).
Molecule `O=C1/C(=C/c2ccccc2O)CC/C1=C\c1ccccc1O` has a growth of 80.4%.
`N#Cc1ccc2c(c1)C(=O)c1c-2n(CCCN)c(=O)c2cc([N+](=O)[O-])ccc12` was tested, and the growth was -82.3% (active).
For `CCCCCCCCCCCCCCCCOCCCOP(=O)(O)C1CCCN(O)C1=O` (stereo not given), the growth was 20.4%.
`CCOC(=O)C#Cc1c(C(=O)OCC)nnn1Cc1ccc([N+](=O)[O-])cc1` gave a growth of 53.8%.
Work on `CCN1C(=S)N(c2ccccc2)C2NC(=S)N(/N=C/C=C/c3ccccc3OC)C21` (stereo not given) yielded a growth of 54.1%.
With `CCOc1nc(-c2ccccc2)cc2c(O)c(C(=O)N/N=C/c3ccccc3)[nH]c(=O)c12` the growth was 136%.
`CCNCCNc1cc(-c2ccc(C(F)(F)F)cc2)c(C#N)c2nc3ccccc3n12` was tested, and the growth was -78.1% (active).
`NC(N)=NCCCCCNc1noc(Cc2c[nH]c3cc(Br)ccc23)n1` was tested, and the growth was 47.8%.
In the case of `Cc1c(O)cc(-c2cnc(Nc3ccccc3)s2)c(O)c1C`, the growth is reported as 107%.
For `CCCCCCCCCc1ccc(OCCOCCOCCOCCOCCOCCOCCOCCOCCO)cc1`, the growth was -10.2% (active).
`CCOC(=O)C1=C(N)Oc2c(sc3c(F)cccc23)C1c1ccc(O)cc1` (stereo not given) was tested, and the growth was 54.4%.
`CCOC(=O)c1cc(C)n(-c2ccc(C(=O)O)cc2)c1C` gave a growth of 130%.
`O=c1[nH]c(-c2ccccc2)nc2sc3cc(O)ccc3c12` showed a growth of 74.1%.
`CCc1ccccc1-n1c(-c2ccc(OC)cc2)cc(-c2ccc(OC)cc2)c(C#N)c1=O` showed a growth of 99.6%.
In the case of `COC(=O)C1Cc2ccccc2CN1C(=O)c1ccc2c(c1)Cc1ccccc1-2` (stereo not given), the growth is reported as 17.7% [50 µM].
With `COc1cccc(/C=C2\COc3ccc(O)c(O)c3C2=O)c1` the growth was -26.3% (active).
`CCCCn1c(=O)[nH]c(N)c([C@@H]2c3c([nH]c(=O)n(CCCC)c3=O)Oc3ccc4ccccc4c32)c1=O` gave a growth of 38.5%.
Molecule `COc1cc2c(c(OC)c1OC)CCC(c1cccc(NC(=O)c3ccc(Br)cc3)c1)O2` (stereo not given) has a growth of 80.4%.
`NC(=O)C(=O)c1ccccc1NC=O` gave a growth of 96.8%.
With `NC(=O)c1cc(I)ccc1NC(=O)/C=C/c1ccccc1` the growth was 42.7%.
`O=[N+]([O-])c1ccc(O)cc1Br` showed a growth of 102%.
With `COc1ccc(OC)c(Nc2nnc(-c3ccc(O)c(OC)c3)o2)c1` the growth was 79.9%.
`C=CCn1c(C)nc2ccc(Nc3nc(Nc4ccc5nc(C)n(CC=C)c5c4)c4ccccc4n3)cc21` was tested, and the growth was -78.9% (active).
In the case of `Cn1c(=O)cc2c3c(c(NCCCO)ccc31)C(=O)c1ccccc1-2`, the growth is reported as 27.3%.
`O=S(=O)(c1ccccc1)n1cc2c(c1)-c1nc(Nc3ncccn3)sc1CC2` was tested, and the growth was 50.3%.
For `O=S(=O)(NCCCNc1nccc(-c2c(-c3ccc(F)c(O)c3)nc3sccn23)n1)c1ccccc1`, the growth was 0.08% (active).
In the case of `C=C(C)[C@@H]1CC[C@]2(C(=O)O)CC[C@]3(C)[C@H](CC[C@@H]4[C@@]5(C)CCC(NC(=O)c6cccc(OC(C)=O)c6OC(C)=O)C(C)(C)[C@@H]5CC[C@]43C)[C@@H]12` (stereo not given in full), the growth is reported as -4.37% (active).
